The panel holds about 79,000 compounds, 15% with a hit somewhere; the sample as a whole holds those more often. Values without a mark were called inactive. Active and inactive are the calls of the source. No stated cut-off is given here; in the data, active means growth inhibition above about 70%; inactive means the rest.
What was measured:
[1] = NCI Yeast Anticancer Drug Screen. Data for the rad50 strain (AID 155);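 further: 0% = growth of vehicle-only cultures of the same strain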; settings: S. cerevisiae rad50 strain growth inhibition, active compounds read high
Summary of the method: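 Cells are treated with compound, grown, and their growth is then scored against vehicle-only cultures of the same repair-deficient yeast strain.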

[2] = NCI Yeast Anticancer Drug Screen. Data for the mec2-1 strain (AID 157); settings: S. cerevisiae mec2-1 strain, active compounds read high
Summary of the method: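 Yeast mec2-1 mutant treated with compound. Readout: growth inhibition vs vehicle controls.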

[3] = NCI Yeast Anticancer Drug Screen. Data for the sgs1 mgt1 strain (AID 161);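 further: 0% = growth of cultures given vehicle only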; settings: S. cerevisiae sgs1 mgt1 strain, active compounds read high
Summary of the method: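 Read-out: growth inhibition vs vehicle controls. Cells: mutant yeast strain deficient in DNA damage repair.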

[4] = NCI Yeast Anticancer Drug Screen. Data for the cln2 rad14 strain (AID 165);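 further: 0% = growth equal to vehicle treated cultures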; settings: S. cerevisiae cln2 rad14 strain, active compounds read high
Summary of the method: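 cln2 rad14 yeast strain; compound exposure; growth inhibition read vs vehicle controls.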

[5] = NCI Yeast Anticancer Drug Screen. Data for the bub3 strain (AID 167); settings: S. cerevisiae bub3 mutant strain, active compounds read high
Summary of the method: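 Part of a panel of yeast mutants defective in DNA damage repair or cell cycle regulation. Each strain is grown with compound, and inhibition is calculated relative to solvent-treated cultures.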

[6] = NCI Yeast Anticancer Drug Screen. Data for the mlh1 rad18 strain (AID 175); settings: S. cerevisiae mlh1 rad18 strain growth inhibition, active compounds read high
Summary of the method: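 Yeast w/ defined DNA-repair lesions; compound exposure; growth vs vehicle controls → % inhibition.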

[7] = at 5.0 µM (retest, dose inferred, filed as 0.5)
[8] = at 50.0 µM (retest, dose inferred, filed as 5.0)

Compound | growth inhibition [1, 7] | growth inhibition [1, 8] | growth inhibition ([1]; at 50.0 µM) | growth inhibition [2, 7] | growth inhibition [2, 8] | growth inhibition ([2]; at 50.0 µM) | growth inhibition [3, 7] | growth inhibition [3, 8] | growth inhibition ([3]; at 50.0 µM) | growth inhibition [4, 7] | growth inhibition [4, 8] | growth inhibition ([4]; at 50.0 µM) | growth inhibition [5, 7] | growth inhibition [5, 8] | growth inhibition ([5]; at 50.0 µM) | growth inhibition [6, 7] | growth inhibition [6, 8] | growth inhibition ([6]; at 50.0 µM)
CCN1CCC(O)(c2ccc(O)cc2)C(C(=O)c2ccc(O)cc2)C1 (configuration not stated) | -9% | -9% | 72% (active) | -9% | 8% | 82.6% (active) | 6% | 13% | 91.3% (active) | 18% | 21% | 7.1% | -9% | 19% | 13.3% | 1% | 29% | 86.7% (active)
COC1OC(OC)[CH]([Hg][Cl])C1OC (configuration not stated) | 99% (active) | 99% (active) | 99.5% (active) | 99% (active) | 100% (active) | 99.7% (active) | 99% (active) | 99% (active) | 99.4% (active) | 99% (active) | 99% (active) | 98.5% (active) | 100% (active) | 99% (active) | 99.2% (active) | 99% (active) | 99% (active) | 99.4% (active)
CCOC(=O)C1=C(C)/C(=C/c2[n-]c(C)c(C(=O)OCC)c2C)N=C1C.CCOC(=O)C1=C(C)/C(=C/c2[n-]c(C)c(C(=O)OCC)c2C)N=C1C.[Zn+2] | 4% | 55% | 99% (active) | 2% | 47% | 99.3% (active) | 2% | 34% | 98.8% (active) | 7% | 6% | 98.2% (active) | 4% | 55% | 99.4% (active) | 6% | 55% | 98.2% (active)
CC(=O)OCC12CCC(C)=CC1OC1C(O)C(OC(C)=O)C2(C)C12CO2 (configuration not stated) | 99% (active) | 99% (active) | 92.7% (active) | 98% (active) | 100% (active) | 94.5% (active) | 98% (active) | 99% (active) | 93.7% (active) | 99% (active) | 99% (active) | 92.8% (active) | 97% (active) | 99% (active) | 92.8% (active) | 99% (active) | 99% (active) | 92.5% (active)
O=C1C(C(Nc2ccccc2)c2ccccc2)=C([O-])c2ccccc21.O=C1C(C(Nc2ccccc2)c2ccccc2)=C([O-])c2ccccc21.[Co+2] (configuration not stated) | 66% | 61% | 73.7% (active) | 42% | 62% | 55.6% | 42% | 51% | 73% (active) | 41% | 40% | 35% | 56% | 54% | 77.4% (active) | 45% | 64% | 65.5%
CC(C=O)[Se]c1ccccc1 (configuration not stated) | -2% | 57% | 91.9% (active) | 8% | 53% | 77.7% (active) | -3% | 72% (active) | 86.2% (active) | -9% | 48% | 48.6% | 11% | 67% | 86.8% (active) | 12% | 73% (active) | 91.5% (active)
O=[N+]([O-])c1cccc(SC(Cl)(Cl)Cl)c1 | 8% | 97% (active) | 99.5% (active) | 40% | 99% (active) | 99.5% (active) | 31% | 99% (active) | 99.1% (active) | -11% | 96% (active) | 97.1% (active) | -1% | 99% (active) | 99.2% (active) | 45% | 99% (active) | 99.3% (active)
NCCNCCN1CC1 | -2% | 0% | 64.9% | 1% | 1% | 0.35% | 1% | -1% | 39.9% | -2% | -3% | 19.1% | -1% | -6% | 33% | -1% | -1% | 40%
ClCC[Se](Cl)(Cl)c1ccccc1 | 33% | 75% (active) | 42.9% | 19% | 20% | 55.6% | 29% | 48% | 72% (active) | 25% | 44% | 60.5% | 6% | 46% | 53.2% | 33% | 68% | 86.2% (active)
Cc1c2ccncc2c(CN(CCCl)CCCl)c2c3ccccc3n(C)c12 | 10% | 98% (active) | 90.3% (active) | 17% | 99% (active) | 88.5% (active) | -25% | 86% (active) | 85.2% (active) | 6% | 96% (active) | 88.2% (active) | -10% | 80% (active) | 82.1% (active) | 24% | 99% (active) | 91.8% (active)
O=C(CCl)OCc1ccccc1 | 1% | 14% | 34.1% | 3% | 21% | 30.7% | 0% | 18% | 10.3% | 5% | 10% | -21.9% | -3% | 5% | 5.4% | 5% | 20% | 55%
S=C=NC/C(Cl)=C/Cl | 43% | 48% | 71.9% (active) | 49% | 45% | 53.5% | 14% | 89% (active) | 72.5% (active) | 56% | 71% (active) | 56.9% | 35% | 91% (active) | 69.2% | 38% | 46% | 70.5% (active)
CCC[CH2][Sn]1([CH2]CCC)[O]C(=O)c2ccc(C)cc2[O]1 | 79% (active) | 99% (active) | 98.8% (active) | 84% (active) | 99% (active) | 99.3% (active) | 85% (active) | 98% (active) | 99.2% (active) | 76% (active) | 98% (active) | 98% (active) | 84% (active) | 98% (active) | 98.7% (active) | 82% (active) | 97% (active) | 98.8% (active)
O=P(CCP(=O)(c1ccccc1)c1ccccc1)(c1ccccc1)c1ccccc1.[Cl][Sn]([Cl])([c]1ccccc1)[c]1ccccc1 | 82% (active) | 97% (active) | 87.7% (active) | 45% | 99% (active) | 90.1% (active) | 91% (active) | 98% (active) | 88.5% (active) | 32% | 97% (active) | 88.8% (active) | 81% (active) | 98% (active) | 88% (active) | 88% (active) | 95% (active) | 91.6% (active)
O=[N+]([O-])/C=C/c1c(Cl)cccc1Cl | 99% (active) | 99% (active) | 99.2% (active) | 100% (active) | 100% (active) | 99.2% (active) | 99% (active) | 99% (active) | 99.3% (active) | 99% (active) | 99% (active) | 98% (active) | 100% (active) | 99% (active) | 99.3% (active) | 99% (active) | 99% (active) | 99.2% (active)
CS(=N)(=O)CCC(N)C(=O)O (configuration not stated) | -162% | -152% | 11.4% | -50% | -48% | 9.8% | -65% | -45% | -3.9% | -69% | -61% | 18.7% | -73% | -78% | 2.1% | -153% | -114% | 14.6%
C[C@@H](O)[C@H]1/C=C/C=C\C(=O)O[C@@H]2C[C@H]3O[C@@H]4[C@@H]5OC5(C)CCC4(COC(=O)[C@H]4O[C@]4(C)[C@@H](O)CO1)[C@]2(C)[C@]31CO1 (some centres not stated) | 26% | 95% (active) | 91.4% (active) | 24% | 87% (active) | 92.5% (active) | 44% | 96% (active) | 92% (active) | 42% | 96% (active) | 90.4% (active) | 31% | 93% (active) | 91% (active) | 28% | 97% (active) | 90.2% (active)
c1cs[c]([Hg][c]2cccs2)c1 | 99% (active) | 98% (active) | 99.7% (active) | 99% (active) | 76% (active) | 99.5% (active) | 100% (active) | 97% (active) | 99.6% (active) | 97% (active) | 97% (active) | 98% (active) | 100% (active) | 98% (active) | 99.5% (active) | 99% (active) | 95% (active) | 99.5% (active)
CC1=C(CC/C(C)=C/CCC2(C)CCC([C@H](C)C(=O)O)OO2)C(C)(C)CCC1 (some centres not stated) (tested in a mixture with another compound) | 18% | 97% (active) | 90.2% (active) | 39% | 97% (active) | 93% (active) | 52% | 96% (active) | 93% (active) | 46% | 97% (active) | 90.5% (active) | 9% | 97% (active) | 92.2% (active) | 51% | 96% (active) | 91.3% (active)

— PubChem BioAssay (NCI)
